# This is part of a sample that, as a whole, favours compounds with a hit. Of some 83,000 tested, about 20% had one in any assay.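 Values shown are percent growth following 48 h exposure of cells in 96-well plates to a single concentration of compound; below 10 was considered active.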 A number with no mark means an inactive call. Activity calls are given as the source filed them.
# Columns and labels:
# Assay in all cases: NCI-60 one-dose screen, 48 h (100 = growth as untreated, 0 = no growth, -100 = all killed)
# Settings in all cases: 10 µM unless noted
# HCT-15 colon = test system: HCT-15 colon
# HT29 colon = test system: HT29 colon
# SNB-75 CNS = test system: SNB-75 CNS
# SNB-19 CNS = test system: SNB-19 CNS
# PC-3 prostate = test system: PC-3 prostate
# SK-MEL-5 melanoma = test system: SK-MEL-5 melanoma
# UACC-62 melanoma = test system: UACC-62 melanoma
# LOX IMVI melanoma = test system: LOX IMVI melanoma
# SK-MEL-28 melanoma = test system: SK-MEL-28 melanoma
# SK-MEL-2 melanoma = test system: SK-MEL-2 melanoma
# EKVX NSCLC = test system: EKVX NSCLC
# UO-31 renal = test system: UO-31 renal
# TK-10 renal = test system: TK-10 renal
# ACHN renal = test system: ACHN renal
# CAKI-1 renal = test system: CAKI-1 renal
# A498 renal = test system: A498 renal
# CCRF-CEM leukemia = test system: CCRF-CEM leukemia
# MOLT-4 leukemia = test system: MOLT-4 leukemia
# SN12C renal = test system: SN12C renal
# U251 CNS = test system: U251 CNS
Compound,growth (HCT-15 colon),growth (HT29 colon),growth (SNB-75 CNS),growth (SNB-19 CNS),growth (PC-3 prostate),growth (SK-MEL-5 melanoma),growth (UACC-62 melanoma),growth (LOX IMVI melanoma),growth (SK-MEL-28 melanoma),growth (SK-MEL-2 melanoma),growth (EKVX NSCLC),growth (UO-31 renal),growth (TK-10 renal),growth (ACHN renal),growth (CAKI-1 renal),growth (A498 renal),growth (CCRF-CEM leukemia),growth (MOLT-4 leukemia),growth (SN12C renal),growth (U251 CNS)
COc1cc2nc(N3CCCC3)nc(NCc3ccccc3)c2cc1OC,6.07% (active),18.7%,69.1%,95.6%,67.2%,67.8%,97.3%,10%,57%,106%,74.7%,52.1%,100%,62.2%,65.8%,36.3%,5.92% (active),35.4%,–,–
CSc1nc(Nc2cccc(NC(=O)CCl)c2)c(C#N)c(-c2cccc([N+](=O)[O-])c2)n1,17.5%,17.7%,30.5%,83.5%,30.5%,34.3%,41%,-69.2% (active),102%,57.5%,74.1%,67.2%,137%,84.2%,52.2%,96.6%,–,1.11% (active),34%,–
COc1ccc(-c2nc3ccc(-c4nc5ccc(N6CCN(c7ccccc7)CC6)cc5[nH]4)cc3[nH]2)cc1OC,15.8%,-91% (active),45.6%,-1.62% (active),-31.5% (active),43.4%,41.6%,-91.8% (active),-47.5% (active),89%,40.1%,99.6%,12.4%,44.8%,65.3%,88.4%,–,-5.57% (active),52%,–
O=C1CC(=NCC(=O)n2c(-c3ccccc3)nc3ccccc32)NN1,99.1%,108%,66.6%,97.7%,99.2%,96.6%,94.9%,89.9%,118%,98.7%,77.5%,69.3%,155%,93.3%,75.9%,56.1%,107%,103%,99%,–
C=CC(=O)Nc1cccc(-c2nc(SC)nc(NCCc3ccc(OC)c(OC)c3)c2C#N)c1,52.3%,77.5%,37.9%,71.8%,53.2%,-29.2% (active),48.1%,56.6%,72.3%,65.7%,43.8%,45.1%,82.4%,35.7%,52.8%,–,26.3%,2.39% (active),–,–
COc1cccc(/C=N/NC(=O)c2ccccc2Nc2ccnc(C(F)(F)F)c2)c1O,28.4%,–,19.6%,21.1%,–,-33.1% (active),-24.2% (active),–,23%,–,10.5%,7.6% (active),28.7%,5.22% (active),-2.16% (active),-13% (active),–,–,21.2%,17.1%
O=c1c(F)cn(Cc2ccccc2CCl)c(=O)n1Cc1ccccc1CCl,-57.6% (active),–,-5.72% (active),-23% (active),–,-100% (active),-82.6% (active),-81.7% (active),-65% (active),4.2% (active),-4.31% (active),-80.4% (active),-30.8% (active),-81.8% (active),-84.5% (active),76.3%,-42.9% (active),-40.3% (active),-26.5% (active),-71.6% (active)
Oc1cccc2ccc(N/N=C/c3cc(CN4CCOCC4)c(O)c4ncccc34)nc12,26.2%,–,35.9%,23.9%,28.5%,–,2.18% (active),-71.1% (active),24%,25%,23.4%,-4.14% (active),23%,-29.3% (active),11.5%,21.3%,16.6%,9.34% (active),20.2%,5.22% (active)
Cc1ccc2c(C(C[N+](=O)[O-])c3ccccc3)c(-c3ccccc3)[nH]c2c1 (stereo unspecified),18.8% [9.5 µM],–,-6.93% [9.5 µM] (active),37.4% [9.5 µM],–,32.8% [9.5 µM],38% [9.5 µM],28.5% [9.5 µM],49.3% [9.5 µM],1.05% [9.5 µM] (active),42.3% [9.5 µM],35% [9.5 µM],43.7% [9.5 µM],36.7% [9.5 µM],21.5% [9.5 µM],-1.59% [9.5 µM] (active),19.5% [9.5 µM],21.2% [9.5 µM],42.2% [9.5 µM],25% [9.5 µM]
O=C1c2ccccc2C(=O)c2c(N=Nc3[nH]c(=S)[nH]c3O)cccc21,23.2%,–,-20.2% (active),28.9%,–,13.8%,32.5%,34.1%,52%,–,41.6%,26.9%,54.1%,41.4%,20.6%,-6.1% (active),14.1%,16%,35.3%,12.8%
CCNC(=O)Oc1ccc(/C(=C(\C)c2ccc(Cl)cc2)c2ccc(OCCN3CCCCC3)cc2)cc1,2.75% (active),–,61.7%,64.5%,28.7%,–,-45.7% (active),10.6%,-30.4% (active),62.9%,57.4%,39.3%,83.7%,79.9%,–,83.6%,22.4%,10.7%,–,32.9%
